Test results as given in the supplement of paper PMC9694430.
Structures can show the parent of a compound that is named as a salt.

Key:
Test in all cases: thermal shift delta Tm vs DMSO control; higher = stronger stabilization (binding)
Conditions in all cases: 12.5 µM; protein concentration 2 µM
LOC_OS02G45750-cb003 = test system: LOC_OS02G45750-cb003
Summary of the method: (§1)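 Heating from 25°C to 95°C at 0.05°C/s, fluorescence was recorded for 19.5 μl wells of 2 μM E. coli-expressed, purified rice kinase domain in 100 mM potassium phosphate pH 7.5, 150 mM NaCl, 10% glycerol and 5 × SYPRO Orange with compound in DMSO. Boltzmann fits gave melting temperatures for this differential scanning fluorimetry assay. The shift reported is the mean of three replicates against the DMSO-only protein.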

LOC_OS02G54510-cb004 = test system: LOC_OS02G54510-cb004
Summary of the method: as §1

LOC_OS03G04050-cb001 = test system: LOC_OS03G04050-cb001
Summary of the method: as §1

LOC_OS03G12390-cb001 = test system: LOC_OS03G12390-cb001
Summary of the method: as §1

LOC_OS03G27990-cb004 = test system: LOC_OS03G27990-cb004
Summary of the method: as §1

LOC_OS03G50450-cb001 = test system: LOC_OS03G50450-cb001
Summary of the method: as §1

LOC_OS03G50810-cb003 = test system: LOC_OS03G50810-cb003
Summary of the method: as §1

LOC_OS04G35114-cb001 = test system: LOC_OS04G35114-cb001
Summary of the method: as §1

LOC_OS04G38480-cb003 = test system: T1, LOC_OS04G38480-cb003
T1 sequence (whole entry): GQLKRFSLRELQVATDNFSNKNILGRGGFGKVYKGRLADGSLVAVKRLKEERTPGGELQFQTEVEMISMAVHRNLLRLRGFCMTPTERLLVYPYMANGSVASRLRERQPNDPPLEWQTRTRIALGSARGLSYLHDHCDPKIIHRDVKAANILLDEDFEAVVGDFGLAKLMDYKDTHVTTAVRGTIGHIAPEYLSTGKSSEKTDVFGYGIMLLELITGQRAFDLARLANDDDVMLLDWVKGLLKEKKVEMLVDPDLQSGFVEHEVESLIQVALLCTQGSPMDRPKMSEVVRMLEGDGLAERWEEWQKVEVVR
Summary of the method: as §1

LOC_OS04G41100-cb001 = test system: T2, LOC_OS04G41100-cb001
T2 sequence (whole entry): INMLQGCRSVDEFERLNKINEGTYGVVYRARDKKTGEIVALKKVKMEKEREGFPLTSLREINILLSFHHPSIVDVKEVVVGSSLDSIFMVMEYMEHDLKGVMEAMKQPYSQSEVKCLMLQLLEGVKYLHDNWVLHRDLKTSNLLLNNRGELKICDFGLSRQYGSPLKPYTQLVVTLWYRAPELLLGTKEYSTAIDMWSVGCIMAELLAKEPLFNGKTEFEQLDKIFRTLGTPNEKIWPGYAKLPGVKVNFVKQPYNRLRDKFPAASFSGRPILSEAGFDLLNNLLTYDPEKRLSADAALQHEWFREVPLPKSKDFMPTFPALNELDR
Summary of the method: as §1
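Further: purified Escherichia coli-expressed rice kinase domain construct.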

SMILES	thermal shift delta Tm (LOC_OS02G45750-cb003) [°C]	thermal shift delta Tm (LOC_OS02G54510-cb004) [°C]	thermal shift delta Tm (LOC_OS03G04050-cb001) [°C]	thermal shift delta Tm (LOC_OS03G12390-cb001) [°C]	thermal shift delta Tm (LOC_OS03G27990-cb004) [°C]	thermal shift delta Tm (LOC_OS03G50450-cb001) [°C]	thermal shift delta Tm (LOC_OS03G50810-cb003) [°C]	thermal shift delta Tm (LOC_OS04G35114-cb001) [°C]	thermal shift delta Tm (LOC_OS04G38480-cb003) [°C]	thermal shift delta Tm (LOC_OS04G41100-cb001) [°C]
COCCOc1cnc2ccn([C@H](C)c3nnc4c(F)cc(-c5cnn(C)c5)cn34)c(=O)c2c1	1.08	-0.12	0.22	-0.12	0.2	0.05	-0.09	0.69	0.41	0.65
Cc1nc2c(-c3cnc(N)nc3)nc(N3CCOCC3)nc2n1C(C)C	0.88	0.46	0.51	0.59	0.15	0.73	0.44	1.59	–	–
Cc1cc(Nc2ncc(Cl)c(Nc3ccccc3S(=O)(=O)C(C)C)n2)c(OC(C)C)cc1C1CCNCC1 [Ceritinib (LDK378)]	0.68	0.09	0.7	2.72	0.52	0.56	0.58	0.66	1	0.26
CS(=O)(=O)N1CCc2c(-c3cnc(N)nc3)nc(N3CCOCC3)nc21	1.16	0.52	0.13	0.72	0.23	0.77	0.53	0.89	1.31	0.14
Cc1cn(-c2cc(NC(=O)c3ccc(C)c(Nc4nccc(-c5cccnc5)n4)c3)cc(C(F)(F)F)c2)cn1 [Nilotinib (AMN-107)]	0.19	0.17	0.37	0.05	0.02	0.23	0.16	-0.37	0.3	0.57
CC(C)(C)c1ccc(S(=O)(=O)/C=C/C#N)cc1	-0.34	1.26	0.18	-0.99	-0.83	0.05	-1.59	-1.78	1.74	-0.39
O=C1NC(=O)/C(=C/c2ccc(-c3ccc(F)cc3O)o2)S1	2.33	0.67	1.72	5.37	1.51	3.59	2.55	4.85	4.16	1.17
NC(=O)c1ccc(N(C(N)=O)c2c(F)cccc2F)nc1-c1ccc(F)cc1F	-0.83	-0.06	0.39	-0.04	0.18	0.14	0.25	0.57	-0.04	0.38
O=c1ccc2ccc(O)c(O)c2o1 [Daphnetin]	1.1	0.54	0.75	-0.23	0.69	1.08	0.83	0.8	1.96	0.36
C[C@H]1CNCCCN1S(=O)(=O)c1cccc2cncc(F)c12 [Ripasudil (K-115) hydrochloride dihydrate]	0.9	-0.02	0.39	0.39	0.16	0.22	0.68	0.3	1.26	0.24
O=C1Nc2ccccc2/C1=C1/Nc2ccccc2C1=O [Indirubin]	2.07	0.45	0.62	0.59	0.23	0.08	1.48	3.86	0.97	0.98
O=C(Nc1cc(C(F)(F)F)cc(C(F)(F)F)c1)c1cc(Cl)ccc1O	0.1	-0.16	0.55	1.46	0.24	0.5	0.7	0.29	0.16	0.52
CC(C)CC(NC(=O)C(Cc1ccccc1)NC(=O)C(CCC(N)=O)NC(=O)C(Cc1ccc(O)cc1)NC(=O)C(C)NC(=O)CNC(=O)C(CCCCN)NC(=O)C(Cc1c[nH]c2ccccc12)NC(=O)C(NC(=O)C(Cc1c[nH]c2ccccc12)NC(=O)C(CCCCN)NC(=O)CNC(=O)C(CC(N)=O)NC(=O)C(CCC(=O)O)NC(=O)C(Cc1c[nH]c2ccccc12)NC(=O)C(NC(=O)C(Cc1c[nH]c2ccccc12)NC(=O)C(CO)NC(=O)CNC(=O)C1CCCN1C(=O)C(Cc1c[nH]c2ccccc12)NC(=O)C(CCC(N)=O)NC(=O)C(Cc1ccccc1)NC(=O)CNC(=O)C(N)Cc1c[nH]cn1)C(C)O)C(C)O)C(=O)NC(CCCCN)C(=O)NCC(=O)NCC(=O)NCC(=O)NCC(=O)NC(CO)C(=O)NC(CCCNC(=N)N)C(=O)NC(CCCNC(=N)N)C(=O)NC(CCCNC(=N)N)C(=O)NC(CCCNC(=N)N)C(=O)NC(CCCNC(=N)N)C(=O)NC(CCCNC(=N)N)C(=O)NC(CCCNC(=N)N)C(=O)NC(CCCNC(=N)N)C(=O)NC(CCCNC(=N)N)C(=O)O (stereo not drawn)	0.69	0.13	0.6	-3.52	-3.62	0.05	-1.39	0.3	4.04	0.4
Cc1cc(Nc2nc(N[C@@H](C)c3ncc(F)cn3)ncc2Cl)[nH]n1	3.59	2.58	0.1	5.26	0.82	2.31	3.08	1.86	2.03	0.47
C=CC(=O)Nc1cccc(Oc2nc(Nc3ccc(N4CCN(C)CC4)cc3)ncc2Cl)c1	3.96	0.5	0.53	3.42	2.49	1.35	4.77	3.8	1.67	1.1
COc1cc2ncnc(Oc3cccc(NC(=O)Nc4cc(C(C)(C)C(F)(F)F)on4)c3)c2cc1OC	0.81	1.05	0.36	0.21	0.47	0.59	0.19	0.57	0.16	0.2
Cc1ccc(-n2nc(C(C)(C)C)cc2NC(=O)Nc2ccc(OCCN3CCOCC3)c3ccccc23)cc1 [Doramapimod (BIRB 796)]	-1.12	0.33	0.33	-0.03	0.31	0.1	0.01	0.68	0.95	0.9
CCn1c(=O)c(-c2ccc(Cl)cc2Cl)cc2cnc(Nc3ccc(N4CCNCC4)c(F)c3)nc21	10.1	8.42	-0.88	4.85	10.7	0.54	6.99	11	3.17	2.82
CNC(=O)Nc1ccc(-c2nc(N3CC4CCC(C3)O4)c3cnn(C4CCC5(CC4)OCCO5)c3n2)cc1	0.68	0.19	0.28	0.26	0.16	0.34	-0.43	0.16	1.69	0.57
